The values that follow come from PubChem BioAssay (Tox21).

The nature of assay [1]: A CellTox Green Cytotoxicity Assay to monitor cytotoxicity in HEK293 cells - 32 hour (AID 1224881). Note: nearly all actives have a fitted effect of over 40% in size. In a few lines:
(§1)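 HEK293 cells, 600/well, were preincubated 5 hours and then exposed to compounds at 37 C for up to 40 hours. A cell-impermeant cyanine dye staining dead-cell DNA was read by fluorescence at 0, 8, 16, 24, 32 and 40 h time points.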

Assay [2] is described as follows: A CellTox Green Cytotoxicity Assay to monitor cytotoxicity in HepG2 cells - 32 hour (AID 1224883). Note: nearly all actives have a fitted effect of over 50% in size. Note: potency is the fitted concentration of half-maximal effect. In a few lines:
(§2)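 HepG2 cells, 600/well, preincubated 5 h with CellTox Green dye, then exposed to Tox21 compounds in DMSO at 37 C for up to 40 h. Dead-cell DNA fluorescence read at the indicated time point.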

A short description of assay [3]: A CellTox Green Cytotoxicity Assay to monitor cytotoxicity in HEK293 cells - 8 hour (AID 1224884). Note: nearly all actives have a fitted effect of over 35% in size. The procedure, abridged: as §1
Assay [4] can be described thus: qHTS RealTime-Glo MT Cell Viability Assay in HepG2 cells - 16 hour (AID 1224885). Note: nearly all actives have a fitted effect of over 50% in size. The procedure, abridged:
(§3)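 HepG2 cells were seeded at 600 cells/well together with NanoLuc luciferase and a cell-permeant prosubstrate, preincubated 5 h at 37 C/5% CO2, then pin-dosed with compounds in DMSO. Nonlytic luminescence from viable cells was read at each time point.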
On the technique in general: qHTS replaces the single test concentration by a dilution series.

A short description of assay [5]: qHTS RealTime-Glo MT Cell Viability Assay in HEK293 cells - 24 hour (AID 1224886). Note: top concentration of the series differs between compounds; nearly all actives have a fitted effect of over 50% in size. The procedure, abridged:
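HEK293 cells were seeded at 600 cells/well together with NanoLuc luciferase and cell-permeant prosubstrate, preincubated 5 h at 37 C/5% CO2, then given compound in DMSO by pintool. Luminescence from viable-cell prosubstrate reduction was read repeatedly over 40 h.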

Assay [6] can be described thus: qHTS RealTime-Glo MT Cell Viability Assay in HepG2 cells - 0 hour (AID 1224889). Note: nearly all actives have a fitted effect of over 50% in size. Note: potency is the fitted concentration of half-maximal effect. In a few lines:
as §3

Assay [7] can be described thus: A CellTox Green Cytotoxicity Assay to monitor cytotoxicity in HepG2 cells - 8 hour (AID 1224890). Note: nearly all actives have a fitted effect of over 45% in size. The procedure, abridged:
as §2

The nature of assay [8]: qHTS assay to identify small molecule antagonists of the estrogen receptor alpha (ER-alpha) signaling pathway using the BG1 cell line in the presence of 0.1 nM 17-beta-estradiol - cell viability counter screen (AID 1259241). Note: nearly all actives have a fitted effect of over 40% in size. In a few lines:
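Cells were plated and left 24 hr, compounds in DMSO were pinned in, 17beta-estradiol was added to 0.1 nM final, and after 22 hr CellTiter-Fluor reagent was added for 30 min before fluorescence was read.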

Assay [9] in a line: qHTS assay to identify small molecule antagonists of the androgen receptor (AR) signaling pathway using the MDA cell line in the presence of 0.5 nM R1881 - cell viability counter screen (AID 1259242). Note: nearly all actives have a fitted effect of over 45% in size. In a few lines:
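MDA-kb2 cells (MMTV-luciferase, AR/GR responsive) were treated with compounds plus 0.5 nM R1881 (final) for 16 hr at 37C, 0% CO2. Viability was then read in the same wells as live-cell protease fluorescence (CellTiter-Fluor, 30 min).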

Assay [10] addresses Estrogen receptor (Homo sapiens) (UniProt P03372). The assay can be described thus: qHTS assay to identify small molecule antagonists of the estrogen receptor alpha (ER-alpha) signaling pathway using the BG1 cell line in the presence of 0.1 nM 17-beta-estradiol (AID 1259244). Note: nearly all actives have a fitted effect of over 50% in size. The procedure, abridged: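 VM7Luc4E2 cells (endogenous full-length ER-alpha, 4×ERE-luciferase), kept 5 days in phenol red-free, charcoal-stripped FBS medium; 4,000 cells/well. Compounds added with 0.1 nM (final) 17beta-estradiol, 22 hr at 37C; luminescence read with ONE-Glo after 30 min.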

A short description of assay [11]: qHTS assay to identify small molecule phospholipidosis (PLD) inducers (AID 1259344; active = well fitted curve in the direction sought with a large enough effect; an effect the other way counts as inactive or inconclusive). The procedure, abridged:
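HepG2 cells grown on collagen I take up LipidTOX Red while exposed to compound for 24 h; after fixation they are imaged at 20x and pit metrics are extracted.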

Assay [12] in a line: qHTS assay to identify small molecule HDAC inhibitors - cell viability counter screen (AID 1259365). The procedure, abridged:
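Counter screen in wild-type HCT-116 cells: compounds dissolved in DMSO are pin-transferred onto overnight-plated cells and left 2hr at 37C. ATP-based CellTiter-Glo luminescence then measures viable cells.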

Assay [13] in a line: qHTS assay to identify small molecule agonists of the sonic hedgehog signaling (Shh) pathway - cell viability counter screen (AID 1259366). Note: nearly all actives have a fitted effect of over 50% in size. Note: potency is the fitted concentration of half-maximal effect. The procedure, abridged: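 Cells are plated at 2,000 per well and left 4hr at 37C, 5% CO2 before compound addition. After 23hr of treatment, CellTiter-Fluor reagent is added for 1hr at 37C and fluorescence is measured.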
A short description of assay [14]: qHTS assay to identify small molecule antagonists of the sonic hedgehog signaling (Shh) pathway - cell viability counter screen (AID 1259367). Note: nearly all actives have a fitted effect of over 55% in size. Note: potency is the fitted concentration of half-maximal effect. The procedure, abridged: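 After a 4 hr settling period, 3T3 Gli1-Luc cells were treated with DMSO-dissolved chemicals and conditioned medium, kept 24 hr at 37C in 5% CO2, and assayed for viability by CellTiter-Fluor fluorescence following 1 hr reagent incubation.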

A short description of assay [15]: qHTS assay to identify small molecule agonists of the sonic hedgehog signaling (Shh) pathway (AID 1259368; calls by dose curve;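 note: NIH/3T3-derived 3T3Gli1-Luc cells carrying a stable Gli1-driven firefly luciferase reporter; series mostly up to about 92 µM; nearly all actives have a fitted effect of over 15% in size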). The procedure, abridged:
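NIH/3T3-derived 3T3Gli1-Luc cells with stably integrated Gli1-driven firefly luciferase, 2,000 cells/well, compounds added after 4 hr. Incubated 24 hr at 37C, 5% CO2; luminescence read after 30 min with luciferase reagent at room temperature.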

Assay [16] is described as follows: A CellTox Green Cytotoxicity Assay to monitor cytotoxicity in HepG2 cells - 0 hour (AID 1224882). Note: nearly all actives have a fitted effect of over 35% in size. In a few lines: as §2
Assay [17] can be described thus: qHTS RealTime-Glo MT Cell Viability Assay in HEK293 cells - 8 hour (AID 1224887). In a few lines: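 600 cells/well were plated with the nonlytic NanoLuc/prosubstrate reagent, pre-incubated 5 h, then given 23 nL of compound in DMSO. Incubation at 37 C for 40 h, with luminescence from viable-cell-reduced substrate read repeatedly from 0 h.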
A short description of assay [18]: A CellTox Green Cytotoxicity Assay to monitor cytotoxicity in HEK293 cells - 16 hour (AID 1224888). Note: nearly all actives have a fitted effect of over 35% in size. In a few lines: as §1
Assay [19] in a line: qHTS assay to identify small molecule HDAC inhibitors (AID 1259364). Note: top concentration of the series differs between compounds; nearly all actives have a fitted effect of over 45% in size. The procedure, abridged:
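Wild-type HCT-116 cells, plated overnight at 37 C, exposed to compounds 2 hr at 37 C; luminogenic HDAC-Glo substrate then added 30 min at room temperature. Luminescence reports relative endogenous class I/II HDAC activity.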

Results filed as inconclusive are left out. The source made the active and inactive calls. Unless noted, calls come from the whole dose curve; as a rule, active = well fitted curve in the direction sought with a large enough effect in the repeat runs; inconclusive = weak or mixed curves; inactive = no such curve, though single readings can be large; an effect the other way counts as inactive or inconclusive.

Chain of Estrogen receptor (Homo sapiens) (P03372 whole entry, looked up): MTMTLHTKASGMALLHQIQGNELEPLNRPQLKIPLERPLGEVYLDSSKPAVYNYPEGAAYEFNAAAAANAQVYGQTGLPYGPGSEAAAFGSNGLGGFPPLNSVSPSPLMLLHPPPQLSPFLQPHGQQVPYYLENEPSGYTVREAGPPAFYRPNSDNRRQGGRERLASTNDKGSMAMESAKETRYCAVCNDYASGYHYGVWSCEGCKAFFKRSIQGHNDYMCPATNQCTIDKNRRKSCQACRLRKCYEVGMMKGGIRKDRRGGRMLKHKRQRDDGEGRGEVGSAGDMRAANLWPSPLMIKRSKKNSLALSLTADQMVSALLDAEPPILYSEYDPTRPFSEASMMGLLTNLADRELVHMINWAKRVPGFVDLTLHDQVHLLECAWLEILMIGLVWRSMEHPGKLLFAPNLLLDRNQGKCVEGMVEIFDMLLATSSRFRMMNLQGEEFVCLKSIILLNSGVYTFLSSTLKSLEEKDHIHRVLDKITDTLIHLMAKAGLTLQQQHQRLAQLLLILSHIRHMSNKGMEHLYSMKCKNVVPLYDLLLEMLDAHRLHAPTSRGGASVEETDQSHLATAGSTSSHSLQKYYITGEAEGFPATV

As to `Cc1ccc(C(=O)C(C)CN2CCCCC2)cc1` (configuration not stated), the Potency result in assay [1], in assay [2], in assay [3], in assay [4], in assay [5] and in [6] was “inactive” in each case. Further, the Potency result in assay [7], in assay [8], in assay [9], in [10], in [11] and in assay [13] was “inactive” throughout. Also, the Potency entry in assay [14] is “inactive”. The outcome in [12] and in [15] was inactive.

Take `CCCCCCCCCC=O`: the Potency entry in [16], in assay [2], in [3], in assay [4], in assay [5] and in [17] was “inactive” each time. For the same molecule, the Potency entry in assay [18], in assay [6], in [7], in [8], in assay [9] and in assay [10] was “inactive” in each case. For the same molecule, the Potency entry in assay [19], in [13] and in assay [14] was “inactive” each time. Further, the outcome in [12] and in assay [15] was inactive.

With `C[Si](C)O[Si](C)(C)O[Si](C)(C)O[Si](C)C`, the Potency result in assay [16], in [2], in assay [3], in assay [4], in [5] and in [17] was “inactive” each time. Moreover, the Potency result in assay [18], in assay [6], in assay [7], in [8], in assay [9] and in assay [10] was “inactive” each time. Also, the Potency result in assay [13] and in [14] was “inactive” in each case. The molecule was called inactive in [12] and in assay [15].

On to `CCCCOC(=O)/C=C\C(=O)OCCCC`, for which the Potency entry in [1], in assay [2], in assay [3], in assay [5], in assay [17] and in [18] was “inactive” each time. Moreover, the Potency result in [6], in [7], in assay [8], in [9], in assay [10] and in [19] was “inactive” throughout. Further, the Potency result in assay [13] and in assay [14] was “inactive” each time. The call in [12] and in assay [15] was inactive.

For `CCc1nn(C2CCCCC2)c2cc(C3(C#N)CCC(C(=O)O)CC3)ccc12` (configuration not stated), the Potency entry in assay [1], in assay [3], in assay [4], in assay [5], in [17] and in assay [18] was “inactive” throughout. Also, the Potency entry in assay [6], in assay [7], in assay [8], in assay [9] and in assay [10] was “inactive” each time. The call in [12] and in [15] was inactive. Moreover, the Potency in assay [13] was 30.6 µM (active); in assay [14], 27.3 µM (active).

`CCCCCC(CO)CCC` (configuration not stated): the Potency entry in assay [1], in assay [2], in [3], in assay [4], in assay [5] and in [6] was “inactive” throughout. For the same molecule, the Potency entry in [7], in assay [8], in [9], in assay [13] and in [14] was “inactive” each time. In addition, the molecule was classed as inactive in assay [15].

For `CCCCCc1ccc(N)cc1`, the Potency result in assay [16], in assay [3], in assay [4], in assay [5], in assay [18] and in assay [6] was “inactive” in each case. The Potency entry in assay [8], in assay [9], in assay [10], in assay [19], in [13] and in assay [14] was “inactive” throughout. Besides, in [2], the Potency is 49 µM (active). Moreover, the result in [12] and in assay [15] was inactive.

On to `CCOC(=O)C1=C(C)NC(C)=C(C(=O)OC)C1c1cccc([N+](=O)[O-])c1` (configuration not stated), for which the Potency entry in assay [1], in assay [2], in [7], in assay [8], in [9] and in assay [10] was “inactive” each time. Moreover, the Potency result in assay [11], in assay [19] and in assay [14] was “inactive” in each case. Also, the Potency in assay [6] is 7.56 µM (active). For the same molecule, in assay [15], the outcome was inactive.

For the molecule `CN(C)C/C=C(/c1ccc(Br)cc1)c1cccnc1`, the Potency entry in assay [16], in [2], in assay [3], in assay [4], in [5] and in [17] was “inactive” in each case. For the same molecule, the Potency result in assay [6], in assay [7], in assay [8], in assay [9], in [11] and in assay [19] was “inactive” in each case. Also, the Potency result in [13] and in [14] was “inactive” throughout. Moreover, in assay [15], the outcome was inactive.
